ATXN2 expr inh – reduces ATXN2 reporter expression in HEK-293 cells. Potency, µM (series often up to 57 µM), hits mostly inhibitors. AID 1745845. 360,000 tested, 0.72% active. HEK-293 ATXN2-luciferase reporter, luminescence, 24 h; note: nearly all actives have a fitted effect of over 55% in size
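ATXN2-luciferase reporter cells (luciferase flanked by upstream and downstream ATXN2 gene portions) were treated 24 h at 37 °C with compounds at up to 57 uM. SteadyGlo luminescence gave expression; GF-AFC fluorescence gave viability.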
HepG2 tox – HepG2 cytotoxicity, counter-screen for TGF-b inhibitors. HepG2 CAGA-GFP viability, ATP luminescence, 18 h. Potency, µM (highest dose often 46.1 µM), most hits filed as cytotoxic. 410,000 tested, 0.76% active. AID 588856
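CellTiter-Glo luminescence gave cytotoxicity after 18 hours at 37 degrees C. The cells were HepG2 CAGA-GFP in 1% FBS DMEM, stimulated with 500 pg/mL TGF-beta after compound addition. %Activity was normalised to no-cell wells (complete cell-killing) and DMSO (no toxicity), and curves were fitted and classified.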
IL1B secr inh – blocks inflammasome-driven IL-1 beta release; THP-1 LPS/ATP IL-1B secretion, AlphaLISA, 16 h; hits give low values; activity change, % at 57.5 µM; 360,000 tested, 4.7% active; in the data active = activity change below about -50%; inconclusive = mostly about -30% to -49%
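Secreted IL-1B measured by AlphaLISA bead assay after 16 h compound exposure of THP-1 cells; compounds (final up to 57.5 uM) added 1 h before LPS (250 ng/mL) and ATP (1.25 mM) stimulation; lower signal means less secretion.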
ATXN viability – viability counter-screen for ATXN expression inhibitors; S2 cells (HEK-293 line with an ATXN2-luciferase reporter) viability, CellTiter-Fluor protease fluorescence, 24 h; 400,000 tested, 0.49% active; Potency, µM (highest dose often 56.7 µM), usual class: cytotoxic; note: nearly all actives have a fitted effect of over 40% in size
TGFb SMAD3 inh – TGF-b pathway inhibition. HepG2 CAGA-GFP TGF-b/SMAD3 reporter, GFP fluorescence, 18 h; TGF-beta stimulated, 500 pg/mL final. Potency, µM (highest dose often 46.1 µM), hits mostly inhibitors. 410,000 tested, 1.2% active. AID 588855; note: nearly all actives have a fitted effect of over 65% in size
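First, reporter cells (HEPG2 CAGA-GFP) rested 2 h at 37 degrees C. Next, compounds were pinned in and TGF-beta added to 500 pg/mL final. After 18 h, GFP was imaged per cell and summed per well.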
Numbers stand for hits; - = inactive; ? = inconclusive; . = not tested or not shown; [ ] = remark or other dose. Shown are actives, neighbours in structure and some others; about 5.7% of the full set was active somewhere. Unless noted, calls come from the whole dose curve; as a rule, active = well fitted curve in the direction sought with a large enough effect; inconclusive = small, poorly fitted or top-dose-only effect, or another doubt; inactive = no such curve, though single readings can be large; an effect the other way counts as inactive or inconclusive.

SMILES | ATXN2 expr inh | HepG2 tox | IL1B secr inh | ATXN viability | TGFb SMAD3 inh
C=C1CCC[C@]2(C)C[C@H]3OC(=O)C(CN(Cc4ccc(OC)c(OC)c4)CC(C)O)[C@H]3CC12 (stereo partly drawn) | . | - | -98 | ? | ?
COc1ccc(CNC(=O)CN(Cc2ccccc2)S(=O)(=O)c2ccc(Cl)cc2)cc1 | - | - | - | - | ?
COc1ccc(-n2cc(CNCCc3ncc(C)[nH]3)c(-c3ccccc3Cl)n2)cc1 | - | - | - | ? | -
CCCn1nc(C(=O)Nc2nc(-c3ccccn3)cs2)c2ccccc2c1=O | 22µM | - | - | - | ?
O=c1cc(N2CCN(c3ccccc3)CC2)[nH]c(=O)n1C1CCCCC1 | 5µM | - | - | - | -
COc1ccc(-c2nc(C)c(CCNC(=O)c3ccccc3Br)s2)cc1OC | . | - | . | . | -
O=C(Nc1ccccn1)c1cc2ccccc2o1 | 16µM | 7.9µM | -97 | - | -
COCCn1c(SCC(=O)Nc2ccc(Br)cc2)nc2c([nH]c3ccccc32)c1=O | - | - | . | - | -
CCOC(=O)c1csc(NC(=O)c2cc(OC)c(OC)c(OC)c2)n1 | - | - | -53.9 | - | -
O=C(O)C1CCN(C(=O)CSc2nc3cc(Cl)ccc3c(=O)n2Cc2ccccc2)CC1 | - | - | - | - | -
COc1cc(NC(=O)C/C(C)=N/NC(=O)c2ccccn2)c(OC)cc1Cl | - | - | -59 | - | -
O=c1[nH]c(=O)n(C2CC(O)C(CO)O2)cc1I (stereo not drawn) | - | - | - | - | -
CCOc1ccc(OCC)c(NS(=O)(=O)c2c(C(=O)N3CCCCCC3)c(C)n(C)c2C)c1 | - | - | . | - | -
CCN(CC)c1ccc2cc(NC(=O)CCC(=O)O)c(=O)oc2c1 | 7.9µM | - | - | . | -
O=C(/C=C/c1cccc(Cl)c1)c1ccc([N+](=O)[O-])o1 | 4.5µM | 13µM | -102 | 8.9µM | 3.5µM
COc1ccc(C(=O)COC(=O)[C@H](C)NS(=O)(=O)c2ccc(NC(C)=O)cc2)cc1OC | - | - | -92.8 | ? | -
COc1ccc(C)cc1NC(=O)C(Sc1nnc2ccccn12)c1ccccc1 (stereo not drawn) | - | - | - | - | -
COc1ccc(C(=O)Nc2nc(-c3nnn(-c4ccc(C(C)C)cc4)c3C)ns2)cc1 | - | - | . | - | ?
ClC(/C=N/n1cnnc1)=C/c1ccccc1 | ? | - | -94 | ? | ?
COc1ccc(N(CC(=O)NCCc2ccc(C)cc2)S(=O)(=O)c2c(C)nn(C)c2C)cc1 | - | - | . | - | ?
CC(C)(C)c1ccc(CSc2nnc(-c3ccccn3)n2Cc2ccco2)cc1 | ? | - | -93.7 | - | ?
O=C(/C=C/Nc1ccc(Oc2ccccc2Cl)cc1)c1ccco1 | - | - | - | - | -
CC1(C)CC(=O)C2=C(C1)c1c(ccc3ccccc13)NC2c1ccc(C(=O)O)cc1 (stereo not drawn) | - | - | - | . | -
O=C1c2ccccc2/C(=C\C#Cc2ccccn2)N1c1ccccc1 | - | - | -100.0 | ? | -
COCC(=O)Nc1ncc(S(=O)(=O)c2ccc([N+](=O)[O-])cc2)s1 | - | - | - | - | -
SMILES | ATXN2 expr inh | HepG2 tox | IL1B secr inh | ATXN viability | TGFb SMAD3 inh
CC1CC(C)CN(C(=O)c2cc3cc(Br)cc(Br)c3o2)C1 (stereo not drawn) | - | - | -70 | ? | -
Cc1nc([N+](=O)[O-])c(Br)n1CC(=O)c1ccccc1 | - | - | ? | - | ?
C[C@]12CC[C@@H]3c4ccc(O)cc4CC[C@H]3[C@H]1[C@@H](O)[C@@H](O)[C@H]2O | - | . | . | . | .
CCCN(CC(=O)Nc1cccc(Br)c1)CC(=O)Nc1ccc(F)c(F)c1F | ? | - | -92 | ? | -
CCOc1ccccc1CNc1ccc(O)cc1 | -[11.3 µM] | - | - | ? | 16µM
Cc1cc(C)cc(NS(=O)(=O)c2cnc(Cl)c(Cl)c2)c1 | - | - | - | - | -
O=C(NC1CC(=O)N(c2ccccc2)C1)c1ccc(S(=O)(=O)N2CCCCC2)cc1 (stereo not drawn) | . | - | . | . | -
CC(C)(C)c1ccc(CN2C3=NCCCN3c3ccccc32)cc1 | ? | 16µM | -54 | ? | ?
Cc1ccc(/C=C/C(=O)N2CCC(c3nc4ccccc4o3)CC2)cc1 | . | - | . | . | -
Cc1ccc(NC(=S)N(Cc2ccco2)C(C)c2cccs2)c(Cl)c1 (stereo not drawn) | - | - | -71 | - | ?
COc1cc2nc(CN(CCO)C3CS(=O)(=O)CC3O)nc(N3CCCCC3)c2cc1OC (stereo not drawn) | . | . | . | - | .
O=C(Nc1cc(-c2ccccc2)[nH]n1)c1ccccc1 | - | - | -54.0 | ? | -
